# ALR inh – human ALR oxidase inhibition via reduced H2O2 | P55789 | purified ALR, DTT oxidation, H2O2 HRP-luminol luminescence | inhibition, % (no concentration beside the values) | hit rate 3.8% among 290,000 | AID 485317;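 active = mean replicate inhibition above about 79%, with every replicate also reaching it, limit read from the data; inconclusive = only one of the two criteria met; inactive = mean below limit and not every replicate reaching it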
# Target sequence (P55789 whole entry, looked up): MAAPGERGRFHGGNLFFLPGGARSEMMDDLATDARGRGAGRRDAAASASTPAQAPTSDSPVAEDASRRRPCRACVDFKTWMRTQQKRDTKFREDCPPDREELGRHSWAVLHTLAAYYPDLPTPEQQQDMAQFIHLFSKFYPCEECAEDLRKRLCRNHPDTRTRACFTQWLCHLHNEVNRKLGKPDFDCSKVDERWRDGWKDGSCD
# HIF act – HIF pathway transcriptional activation; activation, % at 7.5 µM (by protocol); U2OS HRE-luciferase reporter, luminescence; normalized: DMSO 0%, desferrioxamine 100%; hit rate 0.32% among 300,000;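 active = mean activation of at least 10% of the iron chelator positive control signal, with at least half of replicates also reaching 10%; inconclusive = mean and replicate majority disagree about reaching 10%; inactive = mean and most replicates under 10%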
# M18AAP inhibitor – PfM18AAP enzyme inhibition; inhibition, % at 7.35 µM; hit rate 1.2% among 290,000; recombinant PfM18AAP, H-Glu-NHMec fluorogenic cleavage;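 active = inhibition above the campaign mean inhibition over all tested compounds plus 3 SD, cut at about 28% in these data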;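 note: 0% = plate median of test compound wells and 100% = 2 mM ZnCl2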
# Mot1-301 SUMO – blocks SUMOylation pathway, rescuing yeast Mot1-301 growth; growth rescue, % at 18.8 µM; AID 2716; hit rate 1% among 320,000; S. cerevisiae Mot1-301 growth rescue, ATP luminescence, 38.5C; percent above DMSO median, 100 means doubled;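 active = every valid replicate shows activation above 250% relative to neutral control wells; inactive = the rest, any valid replicate at or below 250%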;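 note: OY570 slx delta 5 strain wells were the positive control but not used for scaling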
# Mot1 SUMO dose – SUMO pathway inhibitors in yeast Mot1-301 growth. growth activity, percent, % at 42 µM. S. cerevisiae Mot1-301 galactose growth, ATP luminescence, 24 h; -100 = growth of slx-deleted rescue strain. 2,300 tested, under 10 active. shares compounds with Mot1-301 SUMO;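 active = Signal drops as the depositor expects, and the fitted half-maximal dose is no more than ten times the top valid tested dose; inconclusive = Poor fit, or a flat curve whose signal drops by 30% to 70%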;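 note: more negative values mean stronger growth rescue toward the control strain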
# * = called active by the depositor; ? = inconclusive; / = not tested or not shown; + = active, no number; ! = not confirmed by another sample; [ ] = remark or other dose. Rows were chosen to be rich in hits. Some 5.3% of all compounds tested hit in one or more screens of this group.
SMILES,ALR inh,HIF act,M18AAP inhibitor,Mot1-301 SUMO,Mot1 SUMO dose
COc1cc(COc2ccc3c(C)c(CC(=O)O)c(=O)oc3c2C)cc(OC)c1OC,-3.0,-8.9,-1.7,627.6*,-0.7
COc1ccc(CCNC(=O)c2cccc(NC(=O)CC3SC(N4CCCCC4)=NC3=O)c2)cc1OC (stereo not given),-0.4,-0.3,-7.3,4.1,/
O=C1c2cc(N3CCCC3)c([N+](=O)[O-])cc2C(=O)N1c1ccccc1,-8.0,-0.6,-10.3,377.0*,1.0
COc1cc(C(=O)Oc2cccnc2)cc(OC)c1OC,61.9,-1.3,-6.2,480.9*,-0.2
COc1ccc(N2CCN(C3CCCN(Cc4cccc(OC)c4)C3)CC2)cc1 (stereo not given),/,0.6,6.7,667.0*,0.3
Cn1cccc1CC(=O)N/N=C/c1cccc([N+](=O)[O-])c1,42.7,-0.2,4.9,409.2*,-0.4
OC(c1ccccc1)(C1CCCCC1)C(CN1CCOCC1)c1ccccc1 (stereo not given),-2.9,-0.6,2.7,459.8*,-0.5
CC(=O)c1cc2ccc(O)cc2oc1=O,/,-0.5,4.8,7.6,/
CC(=O)C[C@@H](O)CC(=O)[C@@H]1OC(=O)[C@H](C)C/C=C\Cc2ccccc21,-3.7,/,/,-5.7,/
NC(=O)c1nc(-c2ccco2)nc2c1[nH]c(=O)n2-c1ccc(Cl)c(Cl)c1,5.4,0.5,-2.4,0.7,/
CCOc1ccccc1CNS(=O)(=O)c1ccc2[nH]c(=O)sc2c1,-1.8,-0.5,4.4,6.2,/
COC(=O)CCC(=O)OC1(C)C(=O)C2=CN(Cc3ccccc3)C(c3ccc(OC)cc3)=CC2=C(Br)C1=O (stereo not given),/,-0.2,/,15.5,/
Cn1cc(CNCc2cn(C)nc2-c2ccc(C3CCCCC3)cc2)cn1,/,-1.2,5.6,213.0,/
C/C(=N\NC(=S)Nc1ccccc1)C1Cc2ccccc2C(=O)O1 (stereo not given),58.5,1.8,7.9,393.3*,0.0
CC(C)Cn1c(-c2ccc(F)cc2)n[nH]c1=S,57.1,-0.1,12.3,7.8,/
O=C(Nc1cc2c(cc1[N+](=O)[O-])OCCO2)c1cccnc1,/,/,/,3.3,/
CSc1nncc(/C(C)=N\Nc2cccc(C)c2)n1,16.4,0.1,6.7,365.8*,-0.7
Cc1ccc(C(=O)O)cc1[N+](=O)[O-],-8.8,/,/,364.9*,-1.4
O=C(CCC(=O)OC(C(=O)c1ccccc1)c1ccccc1)Nc1ccccc1 (stereo not given),-3.8,-0.3,3.1,414.9*,-0.5[21 µM]
CCc1nnc2n1N=C(c1ccc(Cl)cc1)CS2,-2.7,-14.7,-3.8,394.3*,-0.1
CCc1c(C)c2ccc(OCC(=O)N(C)C)c(C)c2oc1=O,-6.8,0.5,1.0,177.3,/
C=CC[N+]1(CC#Cc2ccccc2)CCCC1,0.3,-0.9,-1.9,393.4*,-0.4
CC(C)(C)NC(=O)C1Cc2ccccc2CN1S(=O)(=O)c1ccc(F)cc1 (stereo not given),-0.2,-0.5,1.2,583.6*,0.4
COc1ccccc1NC(=S)N/N=C/c1ccc(O)cc1,/,2.9,11.7,4.2,/
COc1ccc(S(=O)(=O)NC(C)C(=O)NCc2ccccn2)cc1OC (stereo not given),2.2,-0.1,1.6,1.3,/
SMILES,ALR inh,HIF act,M18AAP inhibitor,Mot1-301 SUMO,Mot1 SUMO dose
OC(Cn1ccnc1)c1ccc(Cl)cc1Cl (stereo not given),-26.9,-0.2,0.5,89.7,/
COc1cccc(C2C(C(C)=O)=C(O)C(=O)N2CCc2c[nH]c3ccccc23)c1 (stereo not given),23.6,-0.7,1.0,603.7*,0.1
Fc1cccc(Nc2ncnc3sccc23)c1,-1.8,-5.0,0.9,655.0*,-0.3
O=C(CN1CCN(C(=O)c2ccccc2)CC1)Nc1ncc(Br)cc1Br,-0.3,0.4,1.6,+,-0.1
NS(=O)(=O)c1cccc(NC(=O)CSc2nnnn2-c2ccccc2)c1,-6.3,0.2,-2.1,375.0*,-0.1
Cc1cccc(CCNC(=O)Cn2ncc3c([nH]c4ccccc43)c2=O)c1,1.6,-0.1,-1.7,2.5,/
O=C(CC(Cc1ccccc1)C(=O)O)Nc1cccc(C(F)(F)F)c1 (stereo not given),1.6,0.7,1.0,10.3,/
Cc1ccc(C)c(-n2nnnc2SCC(=O)Nc2c(C)n(C)n(-c3ccccc3)c2=O)c1,2.2,-0.4,-11.0,376.7*,-0.2
Cc1ccccc1-c1nc2ccc(Cl)cc2c(=O)n1O,-1.0,-17.7,3.1,613.0*,-0.5
O=S(=O)(c1ccc(C2CCCCC2)cc1)N1CCCC1,-1.6,-0.1,-13.0,621.2*,-0.4
FC(F)(F)c1nc2ccccc2n2c(-c3ccc(Cl)cc3Cl)nnc12,-2.8,-0.3,0.3,+,-0.4
CCN(CC)CCn1c2c(c(SCC(=O)Nc3ccc(C(C)C)cc3)nc1=O)CCCC2,1.2,0.3,/,15.5,/
O=C(c1ccccc1F)N1CCN=C1SCc1cccnc1,99.8*,/,-0.6,569.3*,0.6
CSc1cccc(NC(=S)NC(=O)c2cccnc2)c1,-2.8,-0.8,16.5,6.9,/
COCc1ccc(C(=O)N2CCCC(Nc3ccc(F)c(F)c3)C2)s1 (stereo not given),63.4,-0.1,-6.1,6.2,/
CSc1cccc(CNC(=O)C2CCC(=O)N(CCCN3CCCC3=O)C2)c1 (stereo not given),/,0.0,-2.3,-4.8,/
CC(SC#N)C(=O)C12CC3CC(CC(C3)C1)C2 (stereo not given),6.0,0.2,1.6,386.4*,-0.7
COc1ccc(NC(=O)N2CCCC2C(=O)NCCc2ccccc2)cc1 (stereo not given),39.3,-1.4,-10.7,-3.9,/
COc1ccc(NC(=O)c2ccc(S(=O)(=O)N(C)c3ccccc3)cc2)cn1,/,-0.1,0.6,+,-1.1
COc1ccc(S(=O)(=O)NCC(=O)N(CC(=O)NCC2CCCO2)c2ccccc2C)cc1 (stereo not given),1.8,0.1,-3.1,920.9*,0.9
COc1cc(OC)cc(C(=O)NCc2n[nH]c(=S)n2-c2ccccc2OC)c1,63.0,-0.4,16.5,-2.9,/
C=C1C(C(=O)Nc2cccc(OC)c2)C1C(=O)Nc1cccc(OC)c1 (stereo not given),-5.8,-0.4,-10.8,-15.7,/
COc1ccc(S(=O)(=O)NC(C)C(=O)NCc2ccccn2)cc1Cl (stereo not given),-0.2,-0.2,-3.7,385.8*,0.3
Cc1cc(C)nc(-n2nc(C)cc2NC(=O)CNCc2ccccc2)n1,-0.7,0.0,-2.1,+,1.0
Fc1cccc(F)c1-c1nc(-c2ccncc2)no1,-0.8,2.4,-6.6,952.5*,-0.4
CCOC(=O)C1CCN(CC(O)COCc2ccccc2)CC1 (stereo not given),1.8,-27.6,-17.0,554.3*,-0.3
CC1(C)CC(=O)/C(=C\c2cccc([N+](=O)[O-])c2)C(C)(C)N1,1.5,-0.1,-1.9,-18.3,/
O=C(NCc1ccccn1)C1(C(F)(F)F)C/C(=C\CCO)CCCO1 (stereo not given),-4.7,-0.7,/,10.4,/
CCCCOC(=O)/C=C/c1ccc(OC(=O)OC)c(OC(=O)OC)c1,-2.7,-0.4,-6.2,-6.4,/
O=C(CSc1nc2ccccc2c(=O)[nH]1)Nc1ccc(C(=O)O)cc1,/,0.4,-5.6,6.5,/
